Test results: PubChem BioAssay (EPA / NIEHS)
Where “and” joins values, the source holds several entries; their conditions need not be identical. Equal values may be shown once. Inconclusive results are not listed. Calls of active or inactive are those of the source. The calls were made as follows: active = hit-call score of the fitted dose curve at least 0.9, where 1 is the maximum; inconclusive = response in the unintended direction; inactive = score below 0.9.

What was measured:
[1] = biological target: human Peripheral-type Benzodiazepine Receptor (PBR), TSPO (gene 706) (UniProt P30536); assay: NVS_MP_hPBR: NovaScreen (NVS) Membrane Protein Assay for human Peripheral-type Benzodiazepine Receptor (PBR) (AID 2283331);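 also: hits reduce radioligand binding relative to DMSO baseline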
How it was run: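 Radioligand displacement on human colonic cell membranes, 1 h incubation; bound radioactivity by filtration and scintillation counting. Primary screen in duplicate at 25 uM single concentration, actives followed up in concentration series; loss of binding versus DMSO.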

[2] = biological target: human Androgen Receptor (AR), AR (gene 367) (UniProt P10275); assay: NVS_NR_hAR: NovaScreen (NVS) Nuclear Receptor Binding Assay for human Androgen Receptor (AR) (AID 2283332)
How it was run: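 LnCAP cell-free extract; radioligand displacement read by scintillation counting after 20 h. Primary screen single concentration 25 uM in duplicate, actives then run as concentration series; loss-of-signal fitted relative to DMSO baseline.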

[3] = biological target: rat Peripheral-type Benzodiazepine Receptor (PBR), Tspo (gene 24230) (UniProt P16257); assay: NVS_MP_rPBR: NovaScreen (NVS) Membrane Protein Assay for rat Peripheral-type Benzodiazepine Receptor (PBR) (AID 2283335)
How it was run: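 Radioligand displacement, rat kidney membrane prep, 1 h exposure, filter-based scintillation read; DMSO baseline, loss-of-signal scored. Primary screen at 25 uM in duplicate, actives followed up in concentration series.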

NCBI gene 100848466 = assay: NVS_NR_bPR: NovaScreen (NVS) Nuclear Receptor Binding Assay for bovine Progextron Receptor (PR) (AID 2283343);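 as to AC50: actives lower bound radioligand signal below DMSO meaning displacement of the label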
How it was run: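 Bovine uterine membrane preparation; radioligand displacement read by scintillation counting 18 h after dosing. Primary screen single concentration, 25 uM, in duplicate; actives followed up in concentration series. Signal loss versus DMSO baseline.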

[4] = biological target: human Constitutive Androstane Receptor (CAR), NR1I3 (gene 9970) (UniProt Q14994); assay: NVS_NR_hCAR_Antagonist: NovaScreen (NVS) Nuclear Receptor Binding Assay for human Constitutive Androstane Receptor Antagonism (CAR) (AID 2283344)
How it was run: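 Cell-free TR-FRET binding read 1 h after dosing, antagonist mode; loss of signal versus DMSO baseline. Primary screen in duplicate at a single 25 uM; actives retested in concentration series.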

[5] = biological target: Small conductance calcium-activated potassium channel protein 1 (Rattus norvegicus) (UniProt P70606); assay: NVS_IC_rKCaCh: NovaScreen (NVS) Ion Channel Assay for rat Potassium Channel, Ca2+ Act., VI (KCaCh) (AID 2283336)
How it was run: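 Radioligand binding to rat forebrain membranes, cell-free, read 1 hour after dosing by filter-based scintillation counting. Compounds first run in duplicate at 25 uM, actives then in concentration series; loss of signal vs DMSO indicates displacement.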

[6] = biological target: chimpanzee Androgen Receptor (AR), AR (gene 747460) (UniProt O97775); assay: NVS_NR_cAR: NovaScreen (NVS) Nuclear Receptor Binding Assay for chimpanzee Androgen Receptor (AR) (AID 2283346);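 also: radioligand displacement from AR measured by scintillation counting in a cell-free assay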
How it was run: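 Radioligand binding to chimpanzee AR expressed in Sf9/Sf21 cells, cell-free, measured 72 h after dosing by lysate-based scintillation counting. Loss of signal vs DMSO; initial duplicate screen at 25 uM, actives retested in concentration series.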

[7] = biological target: Voltage-gated inwardly rectifying potassium channel KCNH2 (Homo sapiens) (UniProt Q12809); assay: NVS_IC_hKhERGCh: NovaScreen (NVS) Ion Channel Assay for human Potassium Channel ERG (KhERGCh) (AID 2283333)
How it was run: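 Cell-free radioligand competition binding on hERG protein extracted from CHO cells, read by filter-based scintillation counting 0.75 h after dosing. Primary screen at 25 uM in duplicate, actives followed in concentration series. Signal loss fitted versus DMSO.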

[8] = tested on: guinea pig Histamine Receptor (H2), gene 100729734; assay: NVS_GPCR_gH2: NovaScreen (NVS) G Protein-Coupled Receptor Assay for guinea pig Histamine Receptor (H2) (AID 2283342)
How it was run: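 Radioligand displacement on guinea pig striatal membranes, 1 h after dosing, filter-based scintillation counting; loss of signal versus DMSO. Single-point screen at 25 uM in duplicate, then concentration-response up to 50 uM.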

[9] = biological target: rat Gamma-Aminobutyric Acid Type A Receptor, Non-Selective (GABAR-NonSelective), Gabra1 (gene 29705) (UniProt P62813); assay: NVS_LGIC_rGABAR_NonSelective: NovaScreen (NVS) Ligand-Gated Ion Channel Assay for rat Gamma-Aminobutyric Acid Type A Receptor, Non-Selective (GABAR-NonSelective) (AID 2283326)
How it was run: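 Radioligand displacement on rat whole-brain extract, 1 h, filter scintillation readout; signal loss fitted versus DMSO. Primary screen in duplicate at 25 uM; hits (e.g. ≥30% inhibition) retested in concentration-response up to 50 uM.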

[10] = biological target: bovine Estrogen Receptor (ER), ESR1 (gene 407238) (UniProt P49884); assay: NVS_NR_bER: NovaScreen (NVS) Nuclear Receptor Binding Assay for bovine Estrogen Receptor (ER) (AID 2283345);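 also: actives lower the bound radioligand count which means they displace the ER ligand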
How it was run: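 Cell-free radioligand binding with receptor from bovine uterine membranes, read by scintillation counting 18 h after dosing. Loss of specific binding was scored against DMSO; primary screen at 25 uM in duplicate, actives then run as concentration series.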

[11] = biological target: rat Glutamate, NMDA Agonist Site (GluNMDA), Grin1 (gene 24408) (UniProt P35439); assay: NVS_LGIC_rGluNMDA_Agonist: NovaScreen (NVS) Ligand-Gated Ion Channel Assay for rat Glutamate, NMDA Agonist Site (GluNMDA) (AID 2283327)
How it was run: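 Rat forebrain membranes, radioligand binding in the agonist-site protocol; 1 h after dosing; filter-based scintillation counting. Single-concentration duplicate screen at 25 uM, then concentration-response up to 50 uM for actives; gain-of-signal vs DMSO.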

[12] = biological target: rat Thyrotropin Releasing Hormone Receptor (TRH), Trhr (gene 25570) (UniProt Q01717); assay: NVS_GPCR_rTRH: NovaScreen (NVS) G Protein-Coupled Receptor Assay for rat Thyrotropin Releasing Hormone Receptor (TRH) (AID 2283329);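 also: hit means lower bound tracer signal versus DMSO baseline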
How it was run: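 Cell-free radioligand binding on rat forebrain membranes; bound tracer measured by filter-based scintillation counting 4 hours after dosing. Loss of signal versus DMSO baseline indicates displacement; primary screen at 25 uM in duplicate, actives then run in concentration series.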

[13] = biological target: rat Glutamate, AMPA Site (AMPA), Gria1 (gene 50592) (UniProt P19490); assay: NVS_LGIC_rAMPA: NovaScreen (NVS) Ligand-Gated Ion Channel Assay for rat Glutamate, AMPA Site (AMPA) (AID 2283324)
How it was run: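 Rat forebrain membranes; radioligand binding read 1 h after dosing by filtration and scintillation counting. Duplicate single-point screen at 25 uM, then concentration-response to 50 uM for threshold hits (e.g. 30% inhibition); loss of signal vs DMSO.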

[14] = biological target: rat Glutamate, MK-801 Agonist Site (GluNMDA_MK801), Grin1 (gene 24408) (UniProt P35439); assay: NVS_LGIC_rGluNMDA_MK801_Agonist: NovaScreen (NVS) Ligand-Gated Ion Channel Assay for rat Glutamate, MK-801 Agonist Site (GluNMDA_MK801) (AID 2283340)
How it was run: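 Radioligand binding at MK-801 site in rat forebrain membranes, 1.5 h incubation, filter-based scintillation counting. Initially 25 uM in duplicate; actives then run in concentration-response up to 50 uM, fitted for gain of signal versus DMSO.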

[15] = NVS_IC_rCaBTZCHL: NovaScreen (NVS) Ion Channel Assay for Calcium Channel, Type L, Benzothiazepine Site (CaBTZCHL) (AID 2283337)
How it was run: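 Radioligand binding to the benzothiazepine site of L-type Ca channels in rat cortical membranes (cell-free), 1.5 h after dosing; filter-based scintillation counting. Loss of signal relative to DMSO baseline; primary single-concentration screen at 25 uM, actives then run in concentration series.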

[16] = biological target: rat Glycine Receptor, Strychnine-sensitive (GlyRStrySens), Glra1 (gene 25674) (UniProt P07727); assay: NVS_LGIC_rGlyRStrySens: NovaScreen (NVS) Ligand-Gated Ion Channel Assay for rat Glycine Receptor, Strychnine-sensitive (GlyRStrySens) (AID 2283341)
How it was run: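 Radioligand displacement on rat spinal cord membranes, 1 hr, filter scintillation read-out. Single-concentration duplicate screen at 25 uM; chemicals meeting threshold (e.g., 30% inhibition) rerun in concentration-response up to 50 uM. Loss of binding fitted versus DMSO.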

Sequence of bovine Estrogen Receptor (ER), ESR1 (gene 407238) (P49884 whole entry, looked up): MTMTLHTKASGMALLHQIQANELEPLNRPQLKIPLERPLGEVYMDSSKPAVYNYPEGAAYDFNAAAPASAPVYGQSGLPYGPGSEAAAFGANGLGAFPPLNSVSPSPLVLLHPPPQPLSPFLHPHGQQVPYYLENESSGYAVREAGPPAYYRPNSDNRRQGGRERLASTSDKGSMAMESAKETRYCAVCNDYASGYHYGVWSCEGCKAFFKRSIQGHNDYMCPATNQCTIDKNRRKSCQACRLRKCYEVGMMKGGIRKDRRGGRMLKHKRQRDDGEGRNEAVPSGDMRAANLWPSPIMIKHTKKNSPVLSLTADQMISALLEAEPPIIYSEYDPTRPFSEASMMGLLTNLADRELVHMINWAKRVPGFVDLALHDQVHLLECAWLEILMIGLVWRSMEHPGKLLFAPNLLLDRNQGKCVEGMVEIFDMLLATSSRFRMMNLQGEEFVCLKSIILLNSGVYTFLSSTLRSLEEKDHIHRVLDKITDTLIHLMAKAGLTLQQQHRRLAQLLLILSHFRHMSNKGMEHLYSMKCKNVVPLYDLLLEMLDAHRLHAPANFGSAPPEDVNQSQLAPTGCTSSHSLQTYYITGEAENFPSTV
Sequence of rat Gamma-Aminobutyric Acid Type A Receptor, Non-Selective (GABAR-NonSelective), Gabra1 (gene 29705) (P62813 whole entry, looked up): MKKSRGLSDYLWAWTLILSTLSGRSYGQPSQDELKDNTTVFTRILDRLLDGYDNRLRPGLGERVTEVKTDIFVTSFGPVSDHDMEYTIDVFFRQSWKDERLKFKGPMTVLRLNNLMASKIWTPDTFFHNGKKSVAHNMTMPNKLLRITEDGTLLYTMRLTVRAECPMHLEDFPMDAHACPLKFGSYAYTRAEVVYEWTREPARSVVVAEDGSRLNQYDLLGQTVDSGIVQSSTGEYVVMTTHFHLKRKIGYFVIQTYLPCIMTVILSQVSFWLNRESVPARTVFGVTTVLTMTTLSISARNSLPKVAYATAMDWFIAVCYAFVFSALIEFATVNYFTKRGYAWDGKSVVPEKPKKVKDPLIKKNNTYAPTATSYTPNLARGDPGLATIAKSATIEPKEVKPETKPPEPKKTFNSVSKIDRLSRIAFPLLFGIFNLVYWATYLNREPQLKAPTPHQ
Sequence of rat Thyrotropin Releasing Hormone Receptor (TRH), Trhr (gene 25570) (Q01717 whole entry, looked up): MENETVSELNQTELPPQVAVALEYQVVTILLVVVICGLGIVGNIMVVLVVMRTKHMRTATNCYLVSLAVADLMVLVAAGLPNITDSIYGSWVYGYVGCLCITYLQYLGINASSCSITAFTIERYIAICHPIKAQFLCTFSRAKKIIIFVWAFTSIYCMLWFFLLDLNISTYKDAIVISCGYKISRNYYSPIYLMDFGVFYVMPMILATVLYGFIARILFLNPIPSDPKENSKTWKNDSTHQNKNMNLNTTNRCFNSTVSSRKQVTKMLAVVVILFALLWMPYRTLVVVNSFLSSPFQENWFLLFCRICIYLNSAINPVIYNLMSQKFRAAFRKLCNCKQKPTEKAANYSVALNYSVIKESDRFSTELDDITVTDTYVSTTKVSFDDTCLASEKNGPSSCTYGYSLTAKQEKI
Sequence of Voltage-gated inwardly rectifying potassium channel KCNH2 (Homo sapiens) (Q12809 whole entry, looked up): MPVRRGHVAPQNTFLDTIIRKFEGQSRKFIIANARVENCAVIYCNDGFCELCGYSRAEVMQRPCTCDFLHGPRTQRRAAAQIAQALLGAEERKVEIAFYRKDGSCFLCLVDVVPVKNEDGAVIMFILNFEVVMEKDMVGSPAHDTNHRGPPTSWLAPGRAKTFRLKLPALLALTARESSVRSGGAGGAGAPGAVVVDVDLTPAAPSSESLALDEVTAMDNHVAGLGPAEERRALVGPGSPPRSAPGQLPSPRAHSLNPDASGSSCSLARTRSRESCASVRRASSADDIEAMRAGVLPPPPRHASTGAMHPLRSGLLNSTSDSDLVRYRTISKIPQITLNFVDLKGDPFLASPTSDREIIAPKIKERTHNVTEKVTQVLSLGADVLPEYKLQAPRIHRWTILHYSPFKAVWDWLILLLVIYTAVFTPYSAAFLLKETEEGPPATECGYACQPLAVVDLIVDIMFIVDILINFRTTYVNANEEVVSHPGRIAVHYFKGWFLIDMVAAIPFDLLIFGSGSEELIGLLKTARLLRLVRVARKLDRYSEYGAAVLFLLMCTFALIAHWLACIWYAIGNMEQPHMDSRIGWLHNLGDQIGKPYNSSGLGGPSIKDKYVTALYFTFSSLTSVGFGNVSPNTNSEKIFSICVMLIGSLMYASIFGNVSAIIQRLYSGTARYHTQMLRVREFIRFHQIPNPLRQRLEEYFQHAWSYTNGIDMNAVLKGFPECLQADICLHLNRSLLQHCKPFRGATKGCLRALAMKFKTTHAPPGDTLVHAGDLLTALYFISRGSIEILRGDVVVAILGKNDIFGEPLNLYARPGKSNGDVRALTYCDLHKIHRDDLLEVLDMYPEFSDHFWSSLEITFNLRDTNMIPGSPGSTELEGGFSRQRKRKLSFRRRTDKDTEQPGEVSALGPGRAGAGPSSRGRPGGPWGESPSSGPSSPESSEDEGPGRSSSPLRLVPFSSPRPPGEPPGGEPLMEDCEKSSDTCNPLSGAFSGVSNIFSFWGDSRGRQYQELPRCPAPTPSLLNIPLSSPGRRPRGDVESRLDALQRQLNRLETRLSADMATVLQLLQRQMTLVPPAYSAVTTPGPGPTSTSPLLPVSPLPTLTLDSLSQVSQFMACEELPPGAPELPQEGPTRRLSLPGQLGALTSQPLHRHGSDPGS
Sequence of human Androgen Receptor (AR), AR (gene 367) (P10275 whole entry, looked up): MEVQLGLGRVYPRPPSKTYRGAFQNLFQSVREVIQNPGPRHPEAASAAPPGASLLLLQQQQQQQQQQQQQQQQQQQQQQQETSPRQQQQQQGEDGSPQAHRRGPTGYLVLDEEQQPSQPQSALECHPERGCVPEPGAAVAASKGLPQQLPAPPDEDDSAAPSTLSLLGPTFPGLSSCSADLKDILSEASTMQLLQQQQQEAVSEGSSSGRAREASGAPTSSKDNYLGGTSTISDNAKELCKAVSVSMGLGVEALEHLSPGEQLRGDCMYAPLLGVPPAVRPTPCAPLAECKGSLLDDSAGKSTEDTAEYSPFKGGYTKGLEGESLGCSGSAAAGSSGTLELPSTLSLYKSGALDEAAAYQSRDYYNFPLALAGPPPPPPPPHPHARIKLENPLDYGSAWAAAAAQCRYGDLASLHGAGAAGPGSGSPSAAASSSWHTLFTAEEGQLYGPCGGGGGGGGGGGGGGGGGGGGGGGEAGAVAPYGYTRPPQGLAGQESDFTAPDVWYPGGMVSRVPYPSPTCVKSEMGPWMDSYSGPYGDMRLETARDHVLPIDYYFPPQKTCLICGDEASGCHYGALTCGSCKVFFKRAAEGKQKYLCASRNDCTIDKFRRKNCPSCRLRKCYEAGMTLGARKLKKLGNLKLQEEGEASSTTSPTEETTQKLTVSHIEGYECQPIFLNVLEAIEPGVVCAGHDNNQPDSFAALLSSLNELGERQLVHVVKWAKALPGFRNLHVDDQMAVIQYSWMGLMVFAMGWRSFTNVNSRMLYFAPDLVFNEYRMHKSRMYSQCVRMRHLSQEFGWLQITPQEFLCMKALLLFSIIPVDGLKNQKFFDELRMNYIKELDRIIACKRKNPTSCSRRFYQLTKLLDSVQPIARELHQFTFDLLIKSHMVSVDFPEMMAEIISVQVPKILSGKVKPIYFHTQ
Sequence of rat Peripheral-type Benzodiazepine Receptor (PBR), Tspo (gene 24230) (P16257 whole entry, looked up): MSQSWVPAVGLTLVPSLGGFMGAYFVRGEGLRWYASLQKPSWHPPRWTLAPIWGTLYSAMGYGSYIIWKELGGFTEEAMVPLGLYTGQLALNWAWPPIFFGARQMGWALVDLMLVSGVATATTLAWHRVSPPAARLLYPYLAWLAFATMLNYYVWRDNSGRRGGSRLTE
Sequence of human Peripheral-type Benzodiazepine Receptor (PBR), TSPO (gene 706) (P30536 whole entry, looked up): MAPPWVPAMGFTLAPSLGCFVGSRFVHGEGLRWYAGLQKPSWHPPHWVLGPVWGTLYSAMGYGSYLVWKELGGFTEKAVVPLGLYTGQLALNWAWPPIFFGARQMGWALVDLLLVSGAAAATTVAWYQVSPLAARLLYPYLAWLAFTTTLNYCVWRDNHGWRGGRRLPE
Sequence of chimpanzee Androgen Receptor (AR), AR (gene 747460) (O97775 whole entry, looked up): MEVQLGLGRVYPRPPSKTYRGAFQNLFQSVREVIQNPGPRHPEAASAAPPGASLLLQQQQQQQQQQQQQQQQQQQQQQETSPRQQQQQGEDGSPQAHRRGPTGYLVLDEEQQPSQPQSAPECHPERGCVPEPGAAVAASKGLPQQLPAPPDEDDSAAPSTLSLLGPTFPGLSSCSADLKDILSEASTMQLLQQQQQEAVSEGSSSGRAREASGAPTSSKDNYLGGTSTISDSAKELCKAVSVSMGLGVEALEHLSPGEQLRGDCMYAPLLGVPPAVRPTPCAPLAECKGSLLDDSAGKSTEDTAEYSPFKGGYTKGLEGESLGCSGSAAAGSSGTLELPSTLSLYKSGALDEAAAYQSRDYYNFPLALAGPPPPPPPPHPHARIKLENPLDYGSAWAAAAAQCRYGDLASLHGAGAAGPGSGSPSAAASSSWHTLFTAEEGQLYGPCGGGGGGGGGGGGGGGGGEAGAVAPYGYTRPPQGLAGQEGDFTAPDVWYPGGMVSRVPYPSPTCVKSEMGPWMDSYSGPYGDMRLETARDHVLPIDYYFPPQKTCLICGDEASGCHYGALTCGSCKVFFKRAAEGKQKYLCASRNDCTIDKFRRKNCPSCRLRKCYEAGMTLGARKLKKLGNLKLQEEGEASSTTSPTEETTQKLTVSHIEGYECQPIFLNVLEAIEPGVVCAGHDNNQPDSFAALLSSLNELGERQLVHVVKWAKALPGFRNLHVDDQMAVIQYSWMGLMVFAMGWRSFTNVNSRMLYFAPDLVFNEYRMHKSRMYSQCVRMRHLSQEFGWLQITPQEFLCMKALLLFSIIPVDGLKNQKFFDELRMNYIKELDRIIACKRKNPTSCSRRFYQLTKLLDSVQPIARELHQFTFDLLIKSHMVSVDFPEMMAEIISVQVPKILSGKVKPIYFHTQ

In the case of CCOC(=O)CC(SP(=S)(OC)OC)C(=O)OCC (stereo not drawn), the AC50 [1] is reported as 2.17 µM (active), the AC50 [2] is reported as 25 µM (active) and the AC50 [3] is reported as 10.5 µM (active). For the same compound, the outcome (NCBI gene 100848466) was “inactive” and the AC50 [4] was 18.6 µM (active).
For CON(C)C(=O)Nc1ccc(Cl)c(Cl)c1, the AC50 [1] was 11.9 µM (active) [middle of 4 runs], the AC50 [3] was 4.62 µM (active) [middle of 4 runs] and the outcome [5] was “inactive”. The outcome (NCBI gene 100848466) was “inactive”, the outcome [4] was “inactive” and the AC50 [6] was 15.3 µM (active).
In the case of CCCC1COC(Cn2cncn2)(c2ccc(Cl)cc2Cl)O1 (stereo not drawn), the AC50 [1] is reported as 17.3 µM (active), the AC50 [2] is reported as 18.1 µM (active) and the outcome [7] is reported as “inactive”. For the same compound, the AC50 [3] was 12.3 µM (active), the outcome [8] was “inactive” and the AC50 (NCBI gene 100848466) was 17.9 µM (active). For the same compound, the AC50 [4] was 11.8 µM (active) and 25 µM (active) and the AC50 [6] was 9.99 µM (active).
In the case of C=CCC1=C(C)C(OC(=O)C2C(C=C(C)C)C2(C)C)CC1=O (stereo not drawn), the AC50 [9] is reported as 7.41 µM (active) and 66.1 nM (active), the outcome [1] is reported as “inactive” and the outcome [3] is reported as “inactive”. The outcome [8] was “inactive”, the outcome [10] was “inactive” and the outcome [6] was “inactive”.
With CCCCC(CC)COC(=O)c1ccccc1C(=O)OCC(CC)CCCC (stereo not drawn) the outcome [11] was “inactive”, the AC50 [1] was 8.75 µM (active) and the AC50 [3] was 15.6 µM (active). For the same compound, the outcome (NCBI gene 100848466) was “inactive”, the outcome [4] was “inactive” and the outcome [10] was “inactive”.
With N#Cc1nn(-c2c(Cl)cc(C(F)(F)F)cc2Cl)c(N)c1S(=O)C(F)(F)F (stereo not drawn) the outcome [12] was “inactive”.
With CCOC(=O)C(Cl)Cc1cc(-n2nc(C)n(C(F)F)c2=O)c(F)cc1Cl (stereo not drawn) the outcome [9] was “inactive”, the AC50 [1] was 25 µM (active) and the AC50 [3] was 16.1 µM (active).
In the case of CNC(=S)S, the outcome [13] is reported as “inactive”, the outcome [12] is reported as “inactive” and the outcome [1] is reported as “inactive”. For the same compound, the outcome [3] was “inactive”, the outcome [14] was “inactive” and the outcome [4] was “inactive”.
In the case of CCOc1cc(Oc2ccc(C(F)(F)F)cc2Cl)ccc1[N+](=O)[O-], the outcome [12] is reported as “inactive”.
For CN(C)C(=S)SSC(=S)N(C)C, the outcome [9] was “inactive”, the AC50 [3] was 11 µM (active) and the outcome [8] was “inactive”.
For OC(c1ccc(Cl)cc1)(c1cncnc1)c1ccccc1Cl (stereo not drawn), the outcome [12] was “inactive”, the outcome [1] was “inactive” and the outcome [7] was “inactive”. For the same compound, the AC50 [3] was 4.89 µM (active), the outcome [15] was “inactive” and the AC50 [4] was 25 µM (active). For the same compound, the outcome [10] was “inactive” and the outcome [6] was “inactive”.
In the case of O=C(Nc1ccccc1)Nc1ccnc(Cl)c1, the outcome [1] is reported as “inactive”, the AC50 [2] is reported as 5.13 µM (active) and the AC50 [7] is reported as 9.2 µM (active). For the same compound, the AC50 [3] was 15.6 µM (active) and the outcome [16] was “inactive”.
